In the library only some 12% were active in any assay of this set; here they are far more common.
Pf growth 96h: inhibits malaria parasite growth, 96 h | P. falciparum luciferase reporter growth, 96 h | Potency, µM (highest dose often 28.7 µM), inactives show at the top dose activity change, negative = inhibition, most hits filed as inhibitors | 6.9% of 320,000 active; note: % is set by controls: 0 for no effect and ±100 for the full control effect
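Readout is luminescence from an integrated firefly luciferase in P. falciparum. Red cells, 2% hematocrit and 0.05% parasitemia final, were cultured with compound through two parasite generations (96 hours) at 37 C, 5% CO2.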
Sm TGR inh: S. mansoni TGR enzyme inhibition; Potency, µM (series often up to 114 µM), without a hit: top-dose activity change, negative = inhibition, hits mostly inhibitors; purified TGR, DTNB reduction, TNB absorbance 405 nm; 3% of 360,000 active; Q962Y6; AID 485364; note: % is set by controls: 0 for no effect and ±100 for the full control effect; nearly all actives have a fitted effect of over 60% in size
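TGR 20 nM + NADPH 100 uM (dispensed conc.), cpd preinc 15 min RT; start with NADPH (500 uM addition) then DTNB (15 mM addition). Kinetic TNB absorbance, 405 nm filter. Four-parameter Hill fit across titration.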
AmpC detergent: blocks E. coli AmpC beta-lactamase in detergent assay | P00811 | AmpC hydrolysis of nitrocefin, absorbance 480 nm, 0.01% Triton | Potency, µM (titrated, usually from 114 µM), for the others: top-dose activity change, negative = inhibition, hits mostly inhibitors | 0.041% of 370,000 active | AID 485294;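 note: 0% = no-compound wells and -100% = no-enzyme wells; nearly all actives have a fitted effect of over 25% in size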
Target sequence (P00811 whole entry, looked up): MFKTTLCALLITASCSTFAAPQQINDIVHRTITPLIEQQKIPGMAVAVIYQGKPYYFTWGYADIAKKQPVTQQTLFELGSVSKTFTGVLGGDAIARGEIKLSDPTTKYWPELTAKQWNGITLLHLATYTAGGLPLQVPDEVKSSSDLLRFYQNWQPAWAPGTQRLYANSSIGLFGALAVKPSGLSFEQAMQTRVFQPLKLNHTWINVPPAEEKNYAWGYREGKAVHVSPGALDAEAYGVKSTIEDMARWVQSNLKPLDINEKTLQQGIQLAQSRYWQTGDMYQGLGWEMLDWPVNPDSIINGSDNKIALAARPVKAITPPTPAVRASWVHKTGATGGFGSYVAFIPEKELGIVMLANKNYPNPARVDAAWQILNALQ
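AmpC (5.3 nM in the dispensed reagent) in 20 mM phosphate pH 7.0 with 0.01% (detergent screen) or 0.0001% Triton X-100 was preincubated with compounds for 15 min at room temperature. Nitrocefin was then added from an 800 uM solution, and hydrolysis was followed at 480 nm.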
AmpC inh no detg: blocks E. coli AmpC beta-lactamase in detergent-free assay; P00811; AmpC nitrocefin hydrolysis, absorbance 480 nm, 0.0001% Triton; Potency, µM (series often up to 57.1 µM), inactives show top-dose activity change, negative = inhibition, hits mostly inhibitors; 0.52% of 330,000 active; AID 485341;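 note: plate controls were no compound for no effect and no enzyme for full effect; nearly all actives have a fitted effect of over 20% in size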
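AmpC (5.3 nM in the dispensed reagent) in 20 mM phosphate pH 7.0 with 0.01% (detergent screen) or 0.0001% Triton X-100 was preincubated with compounds for 15 min at room temperature. Nitrocefin was then added from an 800 uM solution, and hydrolysis was followed at 480 nm.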
Pf growth 48h: inhibits P. falciparum growth in the first generation, 48 h | P. falciparum luciferase growth in erythrocytes, 48 h | Potency, µM (top dose mostly 28.7 µM), for the others: at the top dose activity change, negative = inhibition, hits mostly inhibitors | 5.9% of 310,000 active; note: % is set by controls: 0 for no effect and ±100 for the full control effect
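Here the parasites carry a stable luciferase gene and grow inside erythrocytes in Albumax-based RPMI medium with compound for one erythrocytic cycle. Activity is scored as loss of luminescent signal.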
SARS PLP yeast: SARS-CoV PLP inhibition in yeast | 0.19% of 330,000 active | Potency, µM (doses to about 32.9 µM), for the others: at the highest dose activity, positive = growth rescue, hits mostly activators | S. cerevisiae expressing SARS-CoV PLpro, growth rescue; calls by dose curve; note: 0% is about no effect; nearly all actives have a fitted effect of over 55% in size
Starred values were filed as active, the others as inactive; ? = inconclusive; . = not tested or not shown; [ ] = remark or other dose. Unless noted, calls come from the whole dose curve; as a rule, active = well fitted curve in the direction sought with a large enough effect; inconclusive = small, poorly fitted or top-dose-only effect, or another doubt; inactive = no such curve, though single readings can be large; an effect the other way counts as inactive or inconclusive. Potency is the fitted concentration of half-maximal effect.

SMILES	Pf growth 96h	Sm TGR inh	AmpC detergent	AmpC inh no detg	Pf growth 48h	SARS PLP yeast
COc1ccc(N2CC(NC(=O)c3ccc4c(c3)OCO4)CC2=O)cc1 (stereo unspecified)	.	-1.4%	-1.8%	.	.	.
COc1ccc(CN2CCN(C(=O)c3ccco3)CC2)cc1OCc1ccccc1	0.0928µM*	2.1%	?	44.0%	?	1.0%
Cc1cccn2c(=O)cc(CSc3nnc(NC(=O)COc4ccccc4)s3)nc12	?	-1.9%	-14.6%	-13.5%	?	-2.1%
CN(CC1CCOCC1)C(=O)CC1C(=O)NCCN1Cc1cccc(Oc2ccccc2)c1 (stereo unspecified)	?	39.8µM*	-3.4%	155.6%	?	0.7%
CCOC(=O)c1sc2ccccc2c1S(=O)(=O)N1CCN(c2cccc(C)c2C)CC1	.	5.4%	6.9%	.	.	.
Cc1cccn2c(=O)c3cc(C(=O)NCCC4=CCCCC4)n(C)c3nc12	?	-5.1%	-0.9%	-19.2%	?	11.8%
CCOC(=O)C(C(C)=O)C(c1ccc(OCCC(C)C)cc1)C(C(C)=O)C(=O)OCC (stereo unspecified)	-12.8%	-16.6%	0.2%	234.0%	?	-11.2%
COc1ccc(-c2nc(CCNC(=O)c3c(F)cccc3Cl)cs2)cc1	.	11.3%	0.6%	.	.	.
COc1cccc(OC)c1NC(=O)Cn1nc(C)c2ccccc2c1=O	?	-22.4%	?	-9.2%	14.6%	17.4%
COc1ccccc1-n1ccnc1SCC(=O)NCc1ccco1	10.4µM*	?	2.2%	-1.0%	?	1.1%
COc1ccc(OC)c(NC(=O)c2cc3c(Cl)nc4ccccc4c3s2)c1	0.1%	-8.0%	-14.8%	-3.4%	39.2%	8.8%
O=S(=O)(NCCc1csc(-c2cccnc2)n1)c1ccc(Cl)s1	?	-17.8%	-18.3%	-11.4%	.	-13.7%
COc1ccc(S(=O)(=O)NNC(=S)NCCc2ccccc2)c(OC)c1	?	5.62µM*	6.7%	-20.6%	20.2%	26.1%
CCCCCCCOC1(c2ccccc2)OC(=O)c2ccccc21 (stereo unspecified)	6.57µM*	-6.0%	-2.4%	-17.2%	?	-17.9%
O=C(CCl)Nc1cccc(Oc2cnccn2)c1	3.7µM*	11.2µM*	?	-14.8%	.	?
COc1ccc(CCNC(=O)C2CC(=O)N(C3CCCCC3)C2)cc1OC (stereo unspecified)	?	4.5%	-1.4%	-8.2%	3.9%	1.6%
CCOc1cc(C(=O)Nc2cc3c(cc2N2CCOCC2)n(C)c(=O)n3C)cc(OCC)c1OCC	8.28µM*	0.2%	-0.4%	84.5%	-16.0%	-10.7%
Cc1ccc(NC(=O)c2ccccc2OCC(=O)Nc2ccccc2F)cc1S(=O)(=O)N(C)C	7.38µM*	-0.5%	?	-21.3%	9.28µM*	-8.6%
Cc1ccc(OCc2cc(C(=O)NC3CCCCC3)no2)cn1	13.1µM*	0.2%	-4.1%	6.3%	16.7%	-8.5%
CCc1cc(=O)oc2c(CN3CCN(C)CC3)c(O)ccc12	-8.1%	6.1%	1.4%	-11.2%	0.0%	-1.5%
Cc1ccccc1NC(=O)C1CCN(C(=O)c2cnn(-c3ccccc3)c2-n2cccc2)CC1	.	0.5%	2.7%	.	.	.
COc1cc(C(=O)NCc2nnc(SCC(=O)Nc3cccc(C)c3)o2)cc(OC)c1OC	7.38µM*	-1.9%	-9.3%	0.8%	.	4.9%
Cc1oc(-c2cccs2)nc1CN1CCN(C(C)C)C(CCO)C1 (stereo unspecified)	10.4µM*	-11.5%	3.8%	-11.8%	97.6%	-0.9%
Cc1ccnc(NC(=O)c2ccc(S(=O)(=O)N3CCCC3)cc2)c1	4.5%	5.7%	-15.4%	-25.8%	34.9%	-1.7%
O=C(/C=C\c1cn(-c2ccccc2)nc1-c1ccccc1)Nc1nccs1	21.3%	-6.1%	-13.5%	11.2µM*	?	-18.0%
SMILES	Pf growth 96h	Sm TGR inh	AmpC detergent	AmpC inh no detg	Pf growth 48h	SARS PLP yeast
COc1ccc(C2=C(C=Nc3c(C)n(C)n(-c4ccccc4)c3=O)C(c3ccccc3C)c3ccccc3O2)cc1OC (stereo unspecified)	.	-11.4%	-11.6%	-7.1%	0.329µM*	2.2%
Cc1ccc(C(NC(=O)N2CC(C)OC(C)C2)C(Cl)Cl)cc1F (stereo unspecified)	-12.0%	-6.4%	?	-3.3%	?	-11.3%
O=C(C1=C[C@@H](c2ccc3c(c2)OCO3)C[C@@H](OCc2ccc(CO)cc2)O1)N1CCOCC1	?	-13.8%	3.1%	65.2%	-12.7%	0.4%
CN(C1=C(NC(=O)c2ccccc2)C(=O)c2ccccc2C1=O)C1CCS(=O)(=O)C1 (stereo unspecified)	5.22µM*	?	-12.3%	-39.6%	4.65µM*	-7.6%
Cn1c(Cn2c(=O)sc3ccccc32)nnc1SCC(=O)N1CCOCC1	-19.6%	-13.5%	-8.9%	-12.6%	7.0%	12.1%
Cc1sc2nc(C(C)C)nc(SCC(=O)NCc3ccco3)c2c1C	?	44.7µM*	-5.2%	-1.8%	?	-10.0%
CCc1nnc(SCC(=O)N(C)c2ccccc2)c2cc3sccc3n12	.	0.8%	15.0%	.	.	.
CCOC(=O)c1c(N)sc2c1CCC1C(=O)N(C3CCCCC3)C(=O)C21 (stereo unspecified)	14.7µM*	3.0%	-12.9%	-47.7%	13.1µM*	-12.8%
CC(Oc1ccc(F)cc1)C(=O)Nc1cc(S(=O)(=O)N2CCOCC2)ccc1N1CCCC1 (stereo unspecified)	?	-28.2%	-10.0%	-6.6%	3.3%	-0.7%
COc1ccc(CCNC(=O)CSc2nc(C)nc3sccc23)cc1OC	-5.9%	0.3%	3.5%	-7.2%	-6.2%	0.4%
Cc1cccc(-c2nc(N3CCN(c4ccc(F)cc4)CC3)c3ccccc3n2)c1	.	4.3%	15.1%	.	.	.
CC(=O)Nc1ccc(S(=O)(=O)NNc2cccc(C)c2)cc1	44.5%	14.1µM*	0.4%	-20.8%	37.0%	-1.8%
CCn1c(=NC(=O)c2ccco2)sc2cccc(F)c21	44.5%	-1.9%	?	3.55µM*	33.8%	-11.3%
CCCOc1ccccc1C1NC(=O)NC(C)=C1C(=O)OCc1ccccc1 (stereo unspecified)	-4.3%	-7.5%	-9.7%	7.7%	13.1µM*	9.0%
COc1ccc(-c2ccc(OC)c([C@H]3[C@H]4C=CC[C@@H](C)[C@@H]4C(=O)N3Cc3ccccc3)c2)cc1	?	-22.1%	1.4%	-24.0%	?	-1.1%
COc1cccc2c1OC1(CCN(C(C)C)CC1)N1N=C(c3cccnc3)CC21 (stereo unspecified)	83.4%	8.8%	3.4%	70.8%	64.9%	0.3%
Cc1nnc(N/N=C/c2ccccc2C(F)(F)F)n1N	82.6%	?	1.3%	-15.5%	6.0%	-3.4%
CCOC(=O)c1cc(-c2ccc(/C=C3/C(=O)NC(=O)C(C#N)=C3C)o2)ccc1Cl	38.0%	7.94µM*	-5.3%	-51.4%	17.0%	?
